Among the data in PMC11062922 (Nature Chemical Biology, 2023) are potency estimated from few doses values, retold here.

What all share (parameters): species or system human, MV4-11 + K-562 + COLO205 + SK-N-BE2 + OVCAR-8
The test system of experiment [1] is CDC42. To be noted: read-out: apparent Kd, compound concentrations: 100 nM and 1000 nM (sheet 'Samples'), n = 1.
For experiment [2], the system named is GSK3A. Conditions: read-out: apparent Kd, n = 1.
The subject of experiment [3] is GSK3B. Conditions: read-out: apparent Kd, n = 1.
Experiment [4] concerns CDK10. Conditions: read-out: apparent Kd; compound concentrations:100 nM and 1000 nM (sheet 'Samples'); n = 1.
Experiment [5] deals with CDK16. Conditions: read-out: apparent Kd; compound concentrations:100 nM and 1000 nM (sheet 'Samples'); n = 1.
The subject of experiment [6] is CDK17. Conditions: read-out: apparent Kd; compound concentrations:100 nM and 1000 nM (sheet 'Samples'); n = 1.
The test system of experiment [7] is CDK1. Conditions: read-out: apparent Kd; compound concentrations:100 nM and 1000 nM (sheet 'Samples'); n = 1.
Experiment [8] has as its system CDK2. To be noted: read-out: apparent Kd; compound concentrations:100 nM and 1000 nM (sheet 'Samples'); n = 1.
Experiment [9] has as its system CDK4. To be noted: read-out: apparent Kd; compound concentrations:100 nM and 1000 nM (sheet 'Samples'); n = 1.
Experiment [10] concerns CDK5. Conditions: read-out: apparent Kd; compound concentrations:100 nM and 1000 nM (sheet 'Samples'); n = 1.
In experiment [11] the test system is CDK6. To be noted: read-out: apparent Kd; compound concentrations:100 nM and 1000 nM (sheet 'Samples'); n = 1.
In experiment [12] the test system is CDK7. Conditions: read-out: apparent Kd; compound concentrations:100 nM and 1000 nM (sheet 'Samples'); n = 1.
Experiment [13] concerns CDK9. To be noted: read-out: apparent Kd; compound concentrations:100 nM and 1000 nM (sheet 'Samples'); n = 1.
The subject of experiment [14] is ICK. Conditions: read-out: apparent Kd; compound concentrations:100 nM and 1000 nM (sheet 'Samples'); n = 1.
Experiment [15] relates to SLK. To be noted: read-out: apparent Kd; compound concentrations:100 nM and 1000 nM (sheet 'Samples'); n = 1.
Experiment [16] deals with CLK1. To be noted: read-out: apparent Kd, n = 1.
The test system of experiment [17] is CLK4. To be noted: read-out: apparent Kd, n = 1.
Experiment [18] has as its system COX5A. Conditions: read-out: apparent Kd; compound concentrations: 100 nM and 1000 nM (sheet 'Samples'), CATDS: 4.3023154041585097E-2; n = 1.
The subject of experiment [19] is CSNK1D. To be noted: read-out: apparent Kd; compound concentrations: 100 nM and 1000 nM (sheet 'Samples'), CATDS: 4.2260690384559901E-2; n = 1.
In experiment [20] the test system is CSNK1E. To be noted: read-out: apparent Kd; compound concentrations: 100 nM and 1000 nM (sheet 'Samples'), CATDS: 3.6484131745227702E-2; n = 1.
Experiment [21] relates to EIF2AK1. Conditions: read-out: apparent Kd; compound concentrations: 100 nM and 1000 nM (sheet 'Samples'), CATDS: 4.9510201878617897E-2; n = 1.
The test system of experiment [22] is GAK. Conditions: read-out: apparent Kd; compound concentrations: 100 nM and 1000 nM (sheet 'Samples'), CATDS: 0.41748311116987502; n = 1.
Experiment [23] deals with IGF1R. Conditions: read-out: apparent Kd; compound concentrations: 100 nM and 1000 nM (sheet 'Samples'), CATDS: 4.75175381268634E-2; n = 1.
Experiment [24] has as its system INSR. To be noted: read-out: apparent Kd; compound concentrations: 100 nM and 1000 nM (sheet 'Samples'), CATDS: 6.6437205793840798E-2; n = 1.
The subject of experiment [25] is MAPK10. Conditions: read-out: apparent Kd, compound concentrations: 100 nM and 1000 nM (sheet 'Samples'), n = 1.
Experiment [26] deals with MAPK8. Conditions: read-out: apparent Kd, compound concentrations: 100 nM and 1000 nM (sheet 'Samples'), n = 1.
Experiment [27] has as its system MAPK9. Conditions: read-out: apparent Kd, compound concentrations: 100 nM and 1000 nM (sheet 'Samples'), n = 1.
For experiment [28], the system named is NQO2. To be noted: read-out: apparent Kd, n = 1.
Experiment [29] concerns PSMC4. Conditions: read-out: apparent Kd; compound concentrations: 100 nM and 1000 nM (sheet 'Samples'), CATDS: 4.1025682332982399E-2; n = 1.
For experiment [30], the system named is PTK2B. Conditions: read-out: apparent Kd; compound concentrations: 100 nM and 1000 nM (sheet 'Samples'), CATDS: 7.7838120070478606E-2; n = 1.
The subject of experiment [31] is TNK1. Conditions: read-out: apparent Kd, n = 1.
Experiment [32] has as its system TTK. Conditions: read-out: apparent Kd; compound concentrations: 100 nM and 1000 nM (sheet 'Samples'), CATDS: 5.00246606430578E-2; n = 1.
For experiment [33], the system named is CDC7. To be noted: read-out: apparent Kd; compound concentrations: 100 nM and 1000 nM (sheet 'Samples'), CATDS: 9.1392533314382199E-2; n = 1.
In experiment [34] the test system is CDKL5. To be noted: read-out: apparent Kd, n = 1.
For experiment [35], the system named is CSNK2A1;CSNK2A3. To be noted: read-out: apparent Kd, n = 1.
Experiment [36] has as its system CSNK2A2. To be noted: read-out: apparent Kd, n = 1.
Experiment [37] deals with DYRK1A. Conditions: read-out: apparent Kd, n = 1.
For experiment [38], the system named is CDK12. Conditions: read-out: apparent Kd; compound concentrations: 100 nM and 1000 nM (sheet 'Samples'), CATDS: 0.16242687072241299; n = 1.
Experiment [39] concerns CDK13. Conditions: read-out: apparent Kd; compound concentrations: 100 nM and 1000 nM (sheet 'Samples'), CATDS: 0.16446533875215399; n = 1.
The subject of experiment [40] is TGFBR2. Conditions: read-out: apparent Kd; compound concentrations:100 nM and 1000 nM (sheet 'Samples'); n = 1.
The test system of experiment [41] is EPHB2. To be noted: read-out: apparent Kd; compound concentrations:100 nM and 1000 nM (sheet 'Samples'); n = 1.
Experiment [42] concerns ERCC2. To be noted: read-out: apparent Kd; compound concentrations:100 nM and 1000 nM (sheet 'Samples'); n = 1.
The subject of experiment [43] is FER. To be noted: read-out: apparent Kd; compound concentrations:100 nM and 1000 nM (sheet 'Samples'); n = 1.
Experiment [44] has as its system MAPK7. Conditions: read-out: apparent Kd; compound concentrations:100 nM and 1000 nM (sheet 'Samples'); n = 1.
Experiment [45] deals with PDGFRB. Conditions: read-out: apparent Kd; compound concentrations:100 nM and 1000 nM (sheet 'Samples'); n = 1.
In experiment [46] the test system is TNK2. To be noted: read-out: apparent Kd; compound concentrations:100 nM and 1000 nM (sheet 'Samples'); n = 1.
[47] abbreviates: compound concentrations:100 nM and 1000 nM (sheet 'Samples').

Where two headings read alike, the source gives them in different places.

As for `Cn1cc(C2=C(c3cccc(N)c3)C(=O)NC2=O)c2ccccc21` [RO0317471-000], the potency estimated from few doses in [1] (CATDS: 0.203680819174512) is 1200 nM; in experiment [2] (compound concentrations: 100 nM and 1000 nM (sheet 'Samples'), CATDS: 0.53179335167556496) it was 23.5 nM; in experiment [3] (compound concentrations: 100 nM and 1000 nM (sheet 'Samples'), CATDS: 0.45250345973029299), 32.2 nM.

For the compound `COc1ccc(F)cc1C(=O)c1cnc(NC2CCN(S(C)(=O)=O)CC2)nc1N` [RO4517872-000], the potency estimated from few doses in experiment [4] is 915 nM; in experiment [5] it was 74.1 nM; in experiment [6] it was 75.1 nM; in experiment [7] it was 402 nM; in [8] it was 62.7 nM; in experiment [9] it was 1200 nM. The potency estimated from few doses in experiment [10] is 221 nM; in experiment [11] it was 1680 nM; in [12] it was 1460 nM; in [13], 246 nM; in experiment [14], 347 nM; in [15], 1280 nM.

With `CCCN1CCCC(c2ccc(Nc3nc(Nc4cc(F)ccc4C(N)=O)c4cc[nH]c4n3)c(OC)c2)C1` (centres unmarked) [GSK1173862A], the potency estimated from few doses in [1] (CATDS: 4.3032630224219597E-2) is 1230 nM; in experiment [16] (compound concentrations: 100 nM and 1000 nM (sheet 'Samples'), CATDS: 4.7124029654616303E-2), 927 nM; in experiment [17] (compound concentrations: 100 nM and 1000 nM (sheet 'Samples'), CATDS: 4.6212544182609797E-2), 982 nM; in experiment [18] it was 1230 nM; in [19], 1310 nM; in [20] it was 2340 nM. For the same compound, the potency estimated from few doses in experiment [21] was 805 nM; in [22] it was 17.6 nM; in [23], 905 nM; in experiment [24], 391 nM; in [25] (CATDS: 0.17405984899870899), 65.2 nM; in experiment [26] (CATDS: 0.110364514010045), 143 nM. The potency estimated from few doses is 427 nM in experiment [27] (CATDS: 6.3911773548267894E-2); 1570 nM in experiment [28] (compound concentrations: 100 nM and 1000 nM (sheet 'Samples'), CATDS: 4.0166930587455497E-2); 1450 nM in experiment [29]; 280 nM in [30]; 257 nM in experiment [31] (compound concentrations: 100 nM and 1000 nM (sheet 'Samples'), CATDS: 8.1062749446302901E-2); 783 nM in [32].

Consider `O=C1N=C(N[C@@H]2C[C@H]2c2ccccc2)S/C1=C\c1ccc2ncccc2c1` [RO4915610-000], for which the potency estimated from few doses is 1800 nM in experiment [33]; 1130 nM in experiment [34] (compound concentrations: 100 nM and 1000 nM (sheet 'Samples'), CATDS: 0.100532719571443); 542 nM in [16] (compound concentrations: 100 nM and 1000 nM (sheet 'Samples'), CATDS: 0.12211476464111); 671 nM in experiment [17] (compound concentrations: 100 nM and 1000 nM (sheet 'Samples'), CATDS: 0.114770368167016); 61.5 nM in [35] (compound concentrations: 100 nM and 1000 nM (sheet 'Samples'), CATDS: 0.31191577539645199); 51.1 nM in experiment [36] (compound concentrations: 100 nM and 1000 nM (sheet 'Samples'), CATDS: 0.34928398987599801). For the same compound, in experiment [37] (compound concentrations: 100 nM and 1000 nM (sheet 'Samples'), CATDS: 0.194548178255603), the potency estimated from few doses was 154 nM.

Consider `CN(C)C/C=C/C(=O)Nc1ccc(C(=O)N2CCC[C@@H](Nc3ncc(Cl)c(-c4c[nH]c5ccccc45)n3)C2)cc1` [THZ531], for which the potency estimated from few doses in experiment [38] was 1800 nM; in experiment [39] it was 1740 nM; in experiment [25] (CATDS: 0.33495043269217101) it was 434 nM; in experiment [26] (CATDS: 0.17846593111563799) it was 1410 nM; in [27] (CATDS: 0.23956411042419101), 760 nM.

With `CCN1CCC(CC(=O)Nc2n[nH]c3nnc(-c4cccc(F)c4F)cc23)CC1.O=C(O)[C@H](O)[C@@H](O)C(=O)O` [SB-698596-AC], the potency estimated from few doses is 53.3 nM in experiment [5]; 995 nM in [6]; 46.9 nM in experiment [34] (setting [47]); 693 nM in [16] (setting [47]); 1420 nM in experiment [17] (setting [47]); 1520 nM in experiment [37] (setting [47]). For the same compound, the potency estimated from few doses in experiment [2] (compound concentrations: 100 nM and 1000 nM (sheet 'Samples'), CATDS: 0.61035791771228698) is 0.905 nM; in experiment [3] (setting [47]), 2.33 nM.

Turning to `CC(C)COC(=O)c1ccc2c(c1)/C(=C/Nc1ccc(S(N)(=O)=O)cc1)C(=O)N2` [GW416981X], the potency estimated from few doses was 964 nM in experiment [5]; 587 nM in experiment [8]; 1290 nM in experiment [34] (setting [47]); 1480 nM in experiment [17] (setting [47]); 477 nM in experiment [35] (setting [47]); 246 nM in experiment [36] (setting [47]). Also, the potency estimated from few doses in experiment [40] is 1860 nM.

As for `CN1CCC(C(=O)Nc2n[nH]c3nc(-c4ccc(O)cc4)c(Br)cc23)CC1.O=C(O)/C=C\C(=O)O` [SB-732881-H], the potency estimated from few doses was 531 nM in experiment [5]; 459 nM in experiment [6]; 786 nM in experiment [11]; 732 nM in experiment [12]; 234 nM in experiment [13]; 21 nM in experiment [34] (setting [47]). Also, the potency estimated from few doses in experiment [41] was 1100 nM; in [42] it was 985 nM; in [43], 1270 nM; in experiment [2] (setting [47]), 2.51 nM; in [3] (setting [47]), 8.66 nM; in [14] it was 1160 nM. The potency estimated from few doses in experiment [44] is 1760 nM; in experiment [28] (setting [47]) it was 1590 nM; in [45], 1730 nM; in experiment [31] (setting [47]), 744 nM; in experiment [46], 964 nM.
